A short description of assay [1]: stimulators of insulin release from INS-1E, primary screen, cell-based, 5 mM glucose, NPC library (AID 1117329;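 active means compound raises insulin release from rat beta cells at 5 mM glucose, no numeric limit stated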). As to conditions: rat INS-1E insulin secretion, at 10 µM, stronger effect = higher value.
Assay [2] can be described thus: growth inhibition of GSK3B-pretreated HCT116 cells – cell-based, CellTiter-Glo, 0.2 to 20 µM (AID 1117336;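 active means compounds lowering colon cancer cell viability after pretreatment blocking the GSK3B kinase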). As to conditions: HCT116 viability after GSK3B inhibitor, at 20 µM, stronger effect = higher value. Background: ATP-based viability assays read luminescence as a measure of living cells.
Assay [3] can be described thus: inhibition of endothelial tube formation, primary screen, imaging, VEGF stimulated, CD31 staining, tube area, NPC library (AID 1117340;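 active means compound that reduces growth-factor-driven endothelial tube area in a mixed cell culture, no cutoff stated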). As to conditions: VEGF-stimulated ADSC/ECFC co-culture, at 10 µM, stronger effect = higher value.
Assay [4] in a line: glucagon-like peptide 1 release enhancers, primary assay, NCI-H716 cell line, NPC library (AID 1117341;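 active means compound raises GLP1 secretion from the human gut endocrine cells, with no numeric limit stated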). As to conditions: NCI-H716 cells, at 10 µM, stronger effect = higher value.
Assay [5] can be described thus: HCT116 colon cancer cell growth inhibition, primary screen, CellTiter-Glo luminescence, NPC library (AID 1117342;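 active means compounds that lower survival of HCT116 colon cancer cells in the luminescence readout, no numeric limit stated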). The note with it: at 20 µM (top of the series).
Assay [6] in a line: CellTiter-Glo luminescent readout of SW480 viability loss, NPC library primary (AID 1117343;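 active means compounds that lower viability of the colon cancer cells in the luminescence readout, with no numeric limit stated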). The note with it: CellTiter-Glo luminescence; at 20 µM (top of the series).
The nature of assay [7]: decreased DLD-1 cellular survival, CellTiter-Glo luminescent readout, NPC compound collection, primary HTS (AID 1117346;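 active means compounds that lower survival of DLD-1 colon cancer cells in the luminescence readout, no cutoff given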). As to conditions: DLD-1 viability, CellTiter-Glo luminescence; at 20 µM (top of the series).
Assay [8] is described as follows: modulation of C. elegans fzo-1 (AID 1259413).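 Further: fzo-1 mutant C. elegans worms in liquid wells.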 The note with it: C. elegans fzo-1 modulator screen, mean read-out; stronger effect = higher value.
Assay [9] addresses 6-phosphogluconate dehydrogenase, decarboxylating (Homo sapiens) (UniProt P52209). Kind of assay: 6PGD enzyme inhibitors, primary screen, biochemical, human, recombinant enzyme, NADPH absorbance (AID 1159550;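 active means at least 20% inhibition of 6-phosphogluconate dehydrogenase activity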). As to conditions: recombinant 6PGD, NADPH absorbance 341 nm; at 10 µM; stronger effect = higher value.
Assay [10] in a line: growth inhibition of DIPG glioma cells, dose response, cell-based, SU-DIPG-XVII, MIPE5.0, CellTiter-Glo, qHTS (AID 1347060; cut-off not given, nearly all actives have AC50 up to about 26 µM;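 further: cells exposed to compound for 48 hours before viability readout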). The note with it: SU-DIPG-XVII viability, CellTiter-Glo ATP luminescence.
Assay [11] can be described thus: growth inhibition of DIPG glioma cells, dose response, cell-based, SU-DIPG-XIII, MIPE5.0, CellTiter-Glo, qHTS (AID 1347064; cut-off not given, nearly all actives have AC50 up to about 23 µM). The note with it: SU-DIPG-XIII viability, CellTiter-Glo ATP luminescence.
Assay [12] can be described thus: growth inhibition of DIPG glioma cells, dose response, cell-based, SU-DIPG-XIII, MIPE4.0, CellTiter-Glo, qHTS (AID 1347061; cut-off not given, nearly all actives have AC50 up to about 37 µM;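 further: cells exposed to compound for 48 hours before readout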). As to conditions: SU-DIPG-XIII viability, CellTiter-Glo ATP luminescence.
The nature of assay [13]: growth inhibition of DIPG glioma cells, dose response, cell-based, JHH-DIPG-1, MIPE4.0, CellTiter-Glo, qHTS (AID 1347062; cut-off not given, nearly all actives have AC50 up to about 27 µM). The note with it: JHH-DIPG-1 viability, CellTiter-Glo ATP luminescence.
Assay [14] can be described thus: growth inhibition of DIPG glioma cells, dose response, cell-based, SU-DIPG-IV, MIPE4.0, CellTiter-Glo, qHTS (AID 1347063; cut-off not given, nearly all actives have AC50 up to about 30 µM;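 further: compound exposure lasted 48 hours before the viability readout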). As to conditions: SU-DIPG-IV viability, CellTiter-Glo ATP luminescence.
The target of assay [15] is Calcium-dependent protein kinase 1 (Plasmodium falciparum (isolate 3D7)) (UniProt P62344). As to the kind of experiment: PfCDPK1 kinase inhibitors, biochemical, TCAMS library (AID 1159585; cut-off not given, nearly all actives have IC50 up to about 0.98 µM;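 further: inhibitors leave more ATP so luminescence rises with inhibition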). As to conditions: recombinant PfCDPK1, Kinase-Glo ATP depletion luminescence. Background: Kinase-Glo measures the ATP left after a reaction by luminescence.
Assay [16] concerns the target Plasmodium falciparum protein kinase 6 (PK6, PF3D7_1337100) (UniProt Q8IDW1). Kind of assay: PfPK6 kinase inhibitors, biochemical, TCAMS library (AID 1159586). The note with it: recombinant PfPK6, Kinase-Glo ATP depletion luminescence.
The target of assay [17] is Protein kinase 7 (PK7), Plasmodium falciparum 3D7 (PF3D7_0213400) (UniProt Q7YTF7). Kind of assay: inhibition of Plasmodium PK7 catalytic activity – biochemical, TCAMS antimalarial set, Kinase-Glo luminescence (AID 1159587). The note with it: recombinant PfPK7, Kinase-Glo ATP depletion luminescence.
In assay [18] the target is Calcium-dependent protein kinase 4 (Plasmodium falciparum (isolate 3D7)) (UniProt Q8IBS5). Kind of assay: PfCDPK4 kinase inhibitors, biochemical, TCAMS library (AID 1159588; cut-off not given, nearly all actives have IC50 up to about 0.91 µM). The note with it: recombinant PfCDPK4, Kinase-Glo ATP depletion luminescence.
Assay [19] in a line: differential killing of epithelial or mesenchymal cells, primary screen, imaging, PC-3E GFP, TEM4-18 mCherry, co-culture (AID 1345086;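 active means compounds killing one labelled cell type while sparing the other, by normalised counts and ratio limits, not self-fluorescent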;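 further: cells exposed to compound for 72 h before imaging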;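 on red/green cell ratio (normalised): normalised mesenchymal count divided by normalised epithelial count so high means epithelial killing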). As to conditions: imaging cell counts, at 1 µM.
The test system of assay [20] is Aerobactin synthetase IucA (Klebsiella pneumoniae). As to the kind of experiment: IucA aerobactin synthetase inhibitors, biochemical, Tocris library, absorbance (AID 1345561).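 Further: 100% = enzyme without compound and 0% = no enzyme.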 As to conditions: purified IucA enzyme assay, absorbance (OD) read-out; stronger effect = lower value;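 tested at 8 µM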.

Inconclusive results are not listed. For part of these data: Measured potencies and affinities stand elsewhere. Active and inactive are the calls of the source. Unless noted, how the calls were made is not given here.

Chain of 6-phosphogluconate dehydrogenase, decarboxylating (Homo sapiens) (P52209 whole entry, looked up): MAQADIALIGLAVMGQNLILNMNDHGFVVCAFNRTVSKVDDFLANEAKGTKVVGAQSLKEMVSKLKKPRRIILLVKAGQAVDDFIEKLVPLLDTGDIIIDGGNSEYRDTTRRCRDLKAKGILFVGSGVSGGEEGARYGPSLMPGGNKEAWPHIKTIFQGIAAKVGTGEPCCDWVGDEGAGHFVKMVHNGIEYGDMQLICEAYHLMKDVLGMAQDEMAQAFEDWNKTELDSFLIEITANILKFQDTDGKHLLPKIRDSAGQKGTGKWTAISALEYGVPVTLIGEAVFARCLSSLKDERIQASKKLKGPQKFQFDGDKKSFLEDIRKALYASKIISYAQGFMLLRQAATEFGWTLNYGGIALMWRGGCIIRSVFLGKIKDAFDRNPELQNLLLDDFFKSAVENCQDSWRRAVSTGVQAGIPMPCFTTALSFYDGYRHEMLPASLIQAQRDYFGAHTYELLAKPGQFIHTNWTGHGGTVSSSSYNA
Chain of Plasmodium falciparum protein kinase 6 (PK6, PF3D7_1337100) (Q8IDW1 1-305): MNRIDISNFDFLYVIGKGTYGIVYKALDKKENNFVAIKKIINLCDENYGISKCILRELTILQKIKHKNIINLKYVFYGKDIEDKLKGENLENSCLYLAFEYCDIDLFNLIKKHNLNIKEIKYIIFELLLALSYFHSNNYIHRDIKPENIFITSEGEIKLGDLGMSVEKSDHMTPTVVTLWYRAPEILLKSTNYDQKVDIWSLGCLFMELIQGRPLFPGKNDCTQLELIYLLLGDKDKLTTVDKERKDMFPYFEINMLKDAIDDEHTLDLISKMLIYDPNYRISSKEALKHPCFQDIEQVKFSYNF
Chain of Protein kinase 7 (PK7), Plasmodium falciparum 3D7 (PF3D7_0213400) (Q7YTF7 1-343): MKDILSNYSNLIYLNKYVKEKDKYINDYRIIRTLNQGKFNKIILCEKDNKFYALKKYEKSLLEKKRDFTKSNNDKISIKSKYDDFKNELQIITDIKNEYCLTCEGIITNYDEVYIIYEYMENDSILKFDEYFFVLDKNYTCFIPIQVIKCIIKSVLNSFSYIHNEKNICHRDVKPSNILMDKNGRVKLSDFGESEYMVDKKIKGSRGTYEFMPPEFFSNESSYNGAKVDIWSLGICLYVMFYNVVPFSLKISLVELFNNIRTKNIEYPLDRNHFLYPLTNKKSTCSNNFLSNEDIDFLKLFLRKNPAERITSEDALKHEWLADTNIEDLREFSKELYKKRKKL
Chain of Calcium-dependent protein kinase 4 (Plasmodium falciparum (isolate 3D7)) (Q8IBS5 whole entry, looked up): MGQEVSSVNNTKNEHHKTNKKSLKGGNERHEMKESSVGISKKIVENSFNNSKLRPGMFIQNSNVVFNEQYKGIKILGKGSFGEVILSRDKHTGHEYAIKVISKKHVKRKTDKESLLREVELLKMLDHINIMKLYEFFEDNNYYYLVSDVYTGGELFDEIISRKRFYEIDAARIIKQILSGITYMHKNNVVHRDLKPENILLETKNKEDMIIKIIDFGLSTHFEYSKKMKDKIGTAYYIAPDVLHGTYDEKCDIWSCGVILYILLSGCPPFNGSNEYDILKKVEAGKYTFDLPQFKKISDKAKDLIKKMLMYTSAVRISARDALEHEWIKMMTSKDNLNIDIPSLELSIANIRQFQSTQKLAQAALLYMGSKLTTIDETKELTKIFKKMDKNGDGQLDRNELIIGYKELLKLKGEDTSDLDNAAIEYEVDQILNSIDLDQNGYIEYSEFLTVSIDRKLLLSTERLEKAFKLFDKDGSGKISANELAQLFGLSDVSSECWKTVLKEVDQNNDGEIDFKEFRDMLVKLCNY
Chain of Calcium-dependent protein kinase 1 (Plasmodium falciparum (isolate 3D7)) (P62344 whole entry, looked up): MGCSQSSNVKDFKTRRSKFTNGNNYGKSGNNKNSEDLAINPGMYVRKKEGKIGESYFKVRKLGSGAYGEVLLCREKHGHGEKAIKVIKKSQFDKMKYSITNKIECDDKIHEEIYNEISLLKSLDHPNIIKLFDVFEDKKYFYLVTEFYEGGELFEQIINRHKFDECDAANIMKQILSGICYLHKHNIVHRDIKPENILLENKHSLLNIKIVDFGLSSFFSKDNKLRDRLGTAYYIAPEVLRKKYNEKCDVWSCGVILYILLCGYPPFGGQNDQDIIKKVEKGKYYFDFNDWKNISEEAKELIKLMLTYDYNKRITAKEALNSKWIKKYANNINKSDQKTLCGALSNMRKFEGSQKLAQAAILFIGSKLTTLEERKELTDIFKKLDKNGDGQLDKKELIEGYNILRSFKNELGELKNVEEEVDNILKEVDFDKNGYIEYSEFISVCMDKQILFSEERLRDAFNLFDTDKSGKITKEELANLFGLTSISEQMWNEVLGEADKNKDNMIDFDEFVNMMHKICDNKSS

In the case of `COCc1c(C(C)C)nc(C(C)C)c(/C=C/[C@@H](O)C[C@@H](O)CC(=O)O)c1-c1ccc(F)cc1`, in assay [1], the insulin secretion stimulation is -0.8% (inactive). Besides, the viability decrease in assay [2] was 107% (active). In assay [3], the tube area decrease was 107% (active). Besides, in [4], the GLP1 secretion stimulation was 3.1% (inactive). Besides, the inhibition of viability in assay [5] was 112% (active). Also, the viability decrease (inhibition) is 151% (active) in assay [6] and 98.6% (active) in assay [7]. Moreover, in assay [8], the mean signal is 232 (inactive).
`CCN1CCN(C(=O)N[C@@H](C(=O)N[C@@H]2C(=O)N3C(C(=O)O)=C(CSc4nnnn4C)CS[C@H]23)c2ccc(O)cc2)C(=O)C1=O`: the insulin secretion stimulation in [1] is 1.3% (inactive). In [2], the viability decrease was 6.1% (inactive). Moreover, the tube area decrease in [3] was -32.8% (inactive). Also, the GLP1 secretion stimulation in assay [4] is 5.2% (inactive). Further, the inhibition of viability in assay [5] is -2.2% (inactive). Also, the figures for the viability decrease (inhibition) in [6] and in assay [7] were 8.6% (inactive) and 3.3% (inactive), respectively. Further, the inhibition in [9] was 16.7% (inactive). In assay [10], the AC50 is 26.3 µM (active). In [11], the outcome was inactive.
As for `Cc1onc(-c2ccccc2)c1C(=O)N[C@@H]1C(=O)N2[C@@H]1SC(C)(C)[C@@H]2C(=O)O`, the insulin secretion stimulation in assay [1] was 6.3% (inactive). The viability decrease in [2] was 0.4% (inactive). Besides, the tube area decrease in [3] is -1.6% (inactive). For the same compound, the GLP1 secretion stimulation in [4] is -3.6% (inactive). Further, the inhibition of viability in assay [5] was 5.3% (inactive). The viability decrease (inhibition) in assay [6] was -4.9% (inactive); in [7] it was -3.8% (inactive). Also, in assay [9], the inhibition was 8.76% (inactive). For the same compound, the compound was classed as inactive in assay [12], in assay [13] and in assay [14].
As to `CCOc1ccc2nc3cc(N)ccc3c(N)c2c1`, the insulin secretion stimulation in [1] was 3.5% (inactive). Also, the viability decrease in [2] is 81.2% (active). Moreover, in assay [3], the tube area decrease is 73.3% (active). In assay [4], the GLP1 secretion stimulation was 8.6% (inactive). Further, the inhibition of viability in assay [5] was 70.6% (active). The figures for the viability decrease (inhibition) in assay [6] and in assay [7] were 121% (active) and 47.2% (inactive), respectively. For the same compound, the result in assay [15], in assay [16], in assay [17] and in assay [18] was inactive. In addition, the red/green cell ratio (normalised) in [19] (actives lie on both sides, counts scaled to control wells, 1 = unselective) is 1.04 (inactive). Moreover, the normalised cell number in assay [19] (measured here: epithelial PC-3E GFP cell survival) was 0.62; in [19] (measured here: mesenchymal TEM4-18 mCherry cell survival), 0.65.
In the case of `C[C@H]1O[C@@H](n2cc(F)c(=O)[nH]c2=O)[C@H](O)[C@@H]1O`, in assay [1], the insulin secretion stimulation was -1.2% (inactive). The viability decrease in assay [2] was 29.5% (inactive). In addition, the tube area decrease in assay [3] was 22.2% (inactive). The GLP1 secretion stimulation in [4] was -2.6% (inactive). Also, the inhibition of viability in [5] was 59.6% (active). For the same compound, the viability decrease (inhibition) in assay [6] was 20.6% (inactive); in [7] it was 8.35% (inactive). Besides, the inhibition in assay [9] was -6.33% (inactive). In assay [13], the call was inactive.
In the case of `CC(C)NC[C@@H](O)COc1cccc2ccccc12`, the insulin secretion stimulation in assay [1] is 15.3% (inactive). The viability decrease in assay [2] was 6.9% (inactive). The tube area decrease in [3] was 5.1% (inactive). Further, the GLP1 secretion stimulation in [4] was 3.3% (inactive). For the same compound, the inhibition of viability in assay [5] was 0.8% (inactive). Moreover, the figures for the viability decrease (inhibition) in assay [6] and in assay [7] were 54.8% (active) and 13.7% (inactive), respectively. For the same compound, the inhibition in [9] was 5.64% (inactive). For the same compound, the remaining activity in [20] was 109% (inactive).
Regarding `C[C@]12CC[C@@H]3c4ccc(O)cc4CC[C@H]3[C@@H]1C[C@@H](O)[C@@H]2O`, the insulin secretion stimulation in assay [1] is 2% (inactive). The viability decrease in assay [2] was 11.1% (inactive). The tube area decrease in assay [3] is -3.9% (inactive). Further, in [4], the GLP1 secretion stimulation is 12.5% (inactive). In assay [5], the inhibition of viability was 4.67% (inactive). Besides, the viability decrease (inhibition) in assay [6] was 25.1% (inactive); in assay [7], -13.7% (inactive). In [9], the inhibition is -14.5% (inactive). Besides, the call in [11] was inactive.
For `CN(Cc1cnc2nc(N)nc(N)c2n1)c1ccc(C(=O)N[C@@H](CCC(=O)O)C(=O)O)cc1`, the insulin secretion stimulation in assay [1] was -1.8% (inactive). The viability decrease in [2] was 87.8% (active). Besides, the tube area decrease in assay [3] was 57.2% (active). Further, in assay [4], the GLP1 secretion stimulation is 1.1% (inactive). Further, in assay [5], the inhibition of viability is 74.5% (active). For the same compound, the viability decrease (inhibition) in [6] was 78.8% (active); in assay [7], 65.9% (active). For the same compound, the result in assay [15], in assay [16], in [17], in assay [18] and in [12] was inactive. For the same compound, in assay [8], the mean signal is 204 (inactive). Further, the remaining activity in assay [20] is 114% (inactive).

By inhibition is commonly meant the change of the read-out against control, counted positive when it falls. Usually AC50 stands for the concentration giving half of the maximal activity seen. The term remaining activity denotes the signal under treatment as a percentage of the control signal.

(Values after PubChem BioAssay.)
